# Experimental data taken from the supplement of paper PMC10849652.
# About 7,900 targets were measured; listed, in parts, are those with a hit and a random draw of the rest. About 0.6% of all pairs of compound and target were hits. Values without a mark were called inactive.
# Compound: Cc1nc(Nc2ncc(C(=O)Nc3c(C)cccc3Cl)s2)cc(N2CCN(CCO)CC2)n1 [dasatinib]
# Test: log2 fold change, soluble protein after heating vs DMSO (PISA); higher = thermal stabilisation; K562 cells, 10 uM, 30 min; active = over 0.2 and 3.5 SD of the protein, either way, in both replicates (recomputed)
# Method in brief: (§1)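 Quantification of soluble protein used TMTpro 16plex LC-MS/MS, with channel sums equalised. Samples were the supernatant after 21,000xg for 90 min of pooled aliquots from K562 cells (2×10^6 cells/mL) treated with 10 μM compound for 30 min, heated for 3 min over 48°C-58°C, and extracted in PBS with 0.5% NP-40 at 4°C. Values, from duplicates, describe thermal stability against control samples on a log2 fold-change scale.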
# Sequence of UniProt Q9UJA2 (Q9UJA2 whole entry, looked up): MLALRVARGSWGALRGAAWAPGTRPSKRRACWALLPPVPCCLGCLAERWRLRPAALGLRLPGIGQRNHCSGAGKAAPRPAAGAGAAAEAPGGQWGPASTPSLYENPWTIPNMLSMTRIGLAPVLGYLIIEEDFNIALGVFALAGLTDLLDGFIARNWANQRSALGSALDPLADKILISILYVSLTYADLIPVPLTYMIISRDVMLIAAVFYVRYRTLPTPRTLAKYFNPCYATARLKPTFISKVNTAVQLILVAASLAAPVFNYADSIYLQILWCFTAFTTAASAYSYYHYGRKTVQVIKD
# Sequence of UniProt Q15417 (Q15417 whole entry, looked up): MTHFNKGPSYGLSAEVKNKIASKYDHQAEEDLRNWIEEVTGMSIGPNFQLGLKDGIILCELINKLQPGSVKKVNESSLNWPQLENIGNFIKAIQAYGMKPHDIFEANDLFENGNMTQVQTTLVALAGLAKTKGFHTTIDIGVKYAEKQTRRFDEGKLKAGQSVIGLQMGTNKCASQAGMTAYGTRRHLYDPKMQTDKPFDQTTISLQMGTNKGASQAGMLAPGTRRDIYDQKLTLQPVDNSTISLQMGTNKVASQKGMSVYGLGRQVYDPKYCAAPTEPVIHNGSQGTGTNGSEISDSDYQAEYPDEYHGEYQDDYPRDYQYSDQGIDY
# Sequence of UniProt Q96MX0 (Q96MX0 whole entry, looked up): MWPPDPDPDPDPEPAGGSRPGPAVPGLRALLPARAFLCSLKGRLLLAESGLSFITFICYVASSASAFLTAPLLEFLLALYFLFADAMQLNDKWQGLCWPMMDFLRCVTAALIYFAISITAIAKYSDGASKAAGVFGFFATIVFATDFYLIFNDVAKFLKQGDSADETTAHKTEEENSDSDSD
# Sequence of UniProt Q9BWU1 (Q9BWU1 whole entry, looked up): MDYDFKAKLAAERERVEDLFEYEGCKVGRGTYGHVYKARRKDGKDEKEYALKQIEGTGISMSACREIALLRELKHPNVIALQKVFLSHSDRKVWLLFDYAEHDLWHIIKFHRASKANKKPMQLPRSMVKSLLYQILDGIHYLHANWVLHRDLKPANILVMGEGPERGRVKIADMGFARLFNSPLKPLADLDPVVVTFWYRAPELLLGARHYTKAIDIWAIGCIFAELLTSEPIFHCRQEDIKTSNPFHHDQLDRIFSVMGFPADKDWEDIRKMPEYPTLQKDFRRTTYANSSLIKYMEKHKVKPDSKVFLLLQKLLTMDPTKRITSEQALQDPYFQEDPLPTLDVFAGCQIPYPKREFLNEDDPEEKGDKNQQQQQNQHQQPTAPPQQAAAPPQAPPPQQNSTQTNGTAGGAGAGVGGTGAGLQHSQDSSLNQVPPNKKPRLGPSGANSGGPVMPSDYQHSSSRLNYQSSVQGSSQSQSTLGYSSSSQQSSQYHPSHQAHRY
# Sequence of UniProt P11802 (P11802 whole entry, looked up): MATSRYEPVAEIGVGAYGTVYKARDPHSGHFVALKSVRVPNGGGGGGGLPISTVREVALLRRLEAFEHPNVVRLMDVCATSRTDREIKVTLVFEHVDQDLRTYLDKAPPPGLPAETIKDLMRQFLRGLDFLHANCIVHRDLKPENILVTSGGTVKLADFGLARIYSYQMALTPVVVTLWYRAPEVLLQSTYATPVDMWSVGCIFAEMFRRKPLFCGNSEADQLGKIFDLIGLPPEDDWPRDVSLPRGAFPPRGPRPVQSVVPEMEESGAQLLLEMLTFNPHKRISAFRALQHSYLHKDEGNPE
# Sequence of UniProt Q00536 (Q00536 whole entry, looked up): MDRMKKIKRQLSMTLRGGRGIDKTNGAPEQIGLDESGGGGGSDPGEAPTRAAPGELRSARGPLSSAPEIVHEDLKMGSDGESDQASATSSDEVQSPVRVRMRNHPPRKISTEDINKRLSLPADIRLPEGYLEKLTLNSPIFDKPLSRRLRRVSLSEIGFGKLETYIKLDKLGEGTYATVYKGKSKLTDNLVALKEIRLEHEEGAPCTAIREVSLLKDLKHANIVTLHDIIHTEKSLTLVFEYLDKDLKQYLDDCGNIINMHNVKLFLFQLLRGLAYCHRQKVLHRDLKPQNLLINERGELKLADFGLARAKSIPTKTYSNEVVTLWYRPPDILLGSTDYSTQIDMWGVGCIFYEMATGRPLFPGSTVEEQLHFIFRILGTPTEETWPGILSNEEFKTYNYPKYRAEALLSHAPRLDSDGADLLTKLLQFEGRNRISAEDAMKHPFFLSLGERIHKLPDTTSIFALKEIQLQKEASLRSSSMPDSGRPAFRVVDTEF
# Sequence of UniProt P51636 (P51636 whole entry, looked up): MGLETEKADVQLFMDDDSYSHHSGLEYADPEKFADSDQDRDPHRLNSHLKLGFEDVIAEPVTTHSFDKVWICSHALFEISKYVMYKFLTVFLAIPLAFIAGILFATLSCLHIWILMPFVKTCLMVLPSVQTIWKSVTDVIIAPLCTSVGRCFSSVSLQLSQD
# Sequence of UniProt Q8WUD6 (Q8WUD6 whole entry, looked up): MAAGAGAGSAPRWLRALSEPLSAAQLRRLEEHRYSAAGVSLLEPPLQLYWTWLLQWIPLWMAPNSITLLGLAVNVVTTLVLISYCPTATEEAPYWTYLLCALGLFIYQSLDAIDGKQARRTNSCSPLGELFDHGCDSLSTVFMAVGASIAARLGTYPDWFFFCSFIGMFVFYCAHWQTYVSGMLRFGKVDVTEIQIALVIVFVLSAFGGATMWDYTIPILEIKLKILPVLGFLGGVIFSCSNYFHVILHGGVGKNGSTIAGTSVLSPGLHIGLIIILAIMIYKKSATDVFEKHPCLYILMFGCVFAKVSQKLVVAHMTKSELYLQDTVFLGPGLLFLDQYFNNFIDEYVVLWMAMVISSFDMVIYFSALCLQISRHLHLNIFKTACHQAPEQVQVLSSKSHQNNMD
# Sequence of UniProt Q9NRR8 (Q9NRR8 whole entry, looked up): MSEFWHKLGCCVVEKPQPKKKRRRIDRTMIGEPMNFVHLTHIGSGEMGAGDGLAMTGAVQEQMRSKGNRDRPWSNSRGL
# Sequence of UniProt P24311 (P24311 whole entry, looked up): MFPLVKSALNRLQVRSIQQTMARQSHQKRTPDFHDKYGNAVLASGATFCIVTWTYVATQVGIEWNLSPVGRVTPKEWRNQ
# Sequence of UniProt P15954 (P15954 whole entry, looked up): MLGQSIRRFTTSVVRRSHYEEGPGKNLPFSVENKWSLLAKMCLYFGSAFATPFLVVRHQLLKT
# Sequence of UniProt Q14677 (Q14677 whole entry, looked up): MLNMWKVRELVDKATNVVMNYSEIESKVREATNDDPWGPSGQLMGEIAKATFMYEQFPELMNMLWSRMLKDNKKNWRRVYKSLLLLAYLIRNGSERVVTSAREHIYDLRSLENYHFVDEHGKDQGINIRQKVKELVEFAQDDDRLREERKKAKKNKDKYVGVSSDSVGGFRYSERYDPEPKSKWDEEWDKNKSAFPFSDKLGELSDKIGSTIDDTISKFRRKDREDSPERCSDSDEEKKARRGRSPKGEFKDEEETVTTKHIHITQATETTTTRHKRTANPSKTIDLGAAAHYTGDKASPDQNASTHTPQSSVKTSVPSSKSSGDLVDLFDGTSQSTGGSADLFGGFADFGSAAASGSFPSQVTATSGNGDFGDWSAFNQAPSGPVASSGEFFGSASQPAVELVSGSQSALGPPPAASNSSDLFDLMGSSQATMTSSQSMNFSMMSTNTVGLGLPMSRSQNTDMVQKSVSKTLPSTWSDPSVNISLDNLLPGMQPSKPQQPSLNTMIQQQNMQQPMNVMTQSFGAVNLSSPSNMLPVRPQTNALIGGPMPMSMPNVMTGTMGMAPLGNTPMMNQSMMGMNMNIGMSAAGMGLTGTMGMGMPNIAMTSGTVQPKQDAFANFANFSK
# Sequence of UniProt Q6P5X5 (Q6P5X5 whole entry, looked up): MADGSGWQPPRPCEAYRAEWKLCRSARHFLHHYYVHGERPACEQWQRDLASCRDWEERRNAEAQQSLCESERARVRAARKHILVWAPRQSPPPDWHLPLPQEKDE
# Sequence of UniProt Q13111 (Q13111 whole entry, looked up): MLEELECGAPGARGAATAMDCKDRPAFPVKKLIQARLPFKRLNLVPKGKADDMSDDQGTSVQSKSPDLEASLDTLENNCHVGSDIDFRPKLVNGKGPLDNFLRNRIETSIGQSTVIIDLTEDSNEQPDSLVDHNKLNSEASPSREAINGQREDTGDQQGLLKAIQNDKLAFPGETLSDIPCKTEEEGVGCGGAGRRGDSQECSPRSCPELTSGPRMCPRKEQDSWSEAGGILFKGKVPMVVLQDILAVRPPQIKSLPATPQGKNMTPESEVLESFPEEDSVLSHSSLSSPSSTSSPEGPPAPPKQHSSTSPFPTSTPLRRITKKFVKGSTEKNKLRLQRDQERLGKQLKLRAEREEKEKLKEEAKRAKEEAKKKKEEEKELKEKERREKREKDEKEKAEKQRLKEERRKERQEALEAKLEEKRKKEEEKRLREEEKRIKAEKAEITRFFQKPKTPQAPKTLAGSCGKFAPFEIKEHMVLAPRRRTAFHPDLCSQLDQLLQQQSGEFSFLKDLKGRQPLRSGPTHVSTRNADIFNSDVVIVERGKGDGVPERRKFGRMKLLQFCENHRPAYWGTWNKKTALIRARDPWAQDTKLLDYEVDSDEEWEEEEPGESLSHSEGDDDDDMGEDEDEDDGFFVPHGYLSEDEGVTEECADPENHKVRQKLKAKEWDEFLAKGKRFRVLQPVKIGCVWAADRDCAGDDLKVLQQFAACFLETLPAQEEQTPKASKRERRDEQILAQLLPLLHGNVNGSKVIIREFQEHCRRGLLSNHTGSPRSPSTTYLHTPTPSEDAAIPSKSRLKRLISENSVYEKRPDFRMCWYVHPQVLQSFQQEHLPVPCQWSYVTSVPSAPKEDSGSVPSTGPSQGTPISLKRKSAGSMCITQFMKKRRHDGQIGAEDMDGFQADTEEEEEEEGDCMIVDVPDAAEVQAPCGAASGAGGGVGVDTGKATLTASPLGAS
# Sequence of UniProt P46527 (P46527 whole entry, looked up): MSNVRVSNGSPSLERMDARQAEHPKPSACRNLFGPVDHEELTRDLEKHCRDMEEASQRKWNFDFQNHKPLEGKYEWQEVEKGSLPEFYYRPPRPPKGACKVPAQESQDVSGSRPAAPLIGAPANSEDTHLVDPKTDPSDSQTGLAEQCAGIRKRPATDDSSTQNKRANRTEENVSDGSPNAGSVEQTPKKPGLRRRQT
row,Target,log2 fold change
1,CASP8 isoform 9 (UniProt Q14790),-0.039
2,COX7C (UniProt P15954),0.073
3,C15orf41 (UniProt Q9Y2V0),-0.357 (active)
4,C6orf120 (UniProt Q7Z4R8),0.029
5,COG2 (UniProt Q14746),-0.051
6,CAB39L (UniProt Q9H9S4),-0.255
7,CDK19 (UniProt Q9BWU1),0.101
8,CHAF1A (UniProt Q13111),0.016
9,C19orf54 (UniProt Q5BKX5),-0.175
10,CAV2 (UniProt P51636),0.033
11,CMTM3 (UniProt Q96MX0),0.017
12,COX7B (UniProt P24311),0.074
13,CCNC (UniProt P24863),-0.074
14,CDK17 isoform 2 (UniProt Q00537),-0.171
15,CDK16 isoform 2 (UniProt Q00536),0
16,CDK4 (UniProt P11802),-0.056
17,CRLS1 (UniProt Q9UJA2),0.101
18,CDC42SE1 (UniProt Q9NRR8),-0.022
19,CENPE (UniProt Q02224),-0.35
20,CEP128 (UniProt Q6ZU80),0.046
21,CNN3 (UniProt Q15417),-0.057
22,CD84 (UniProt Q9UIB8),0.169
23,CLINT1 isoform 3 (UniProt Q14677),0.264 (active)
24,CDKN1B (UniProt P46527),0.004
25,C22orf39 (UniProt Q6P5X5),-0.232
26,CRTC1 isoform 2 (UniProt Q6UUV9),-0.034
27,CLN5 (UniProt O75503),-0.46
28,CHPT1 (UniProt Q8WUD6),-0.074

# Compound: Cc1ncc(-c2ccnc(Nc3ccc(S(C)(=O)=O)cc3)n2)n1C(C)C
# Test: as above
# Method in brief: as §1
row,Target,log2 fold change
1,CASP8 isoform 9 (UniProt Q14790),0.069
2,COX7C (UniProt P15954),-0.158
3,CCDC57 (UniProt Q2TAC2),-0.021
4,CRTC2 (UniProt Q53ET0),-0.094
5,COMMD1 (UniProt Q8N668),-0.057
6,C6orf120 (UniProt Q7Z4R8),-0.048
7,COG2 (UniProt Q14746),0.133
8,CDK19 (UniProt Q9BWU1),0.338
9,CHAF1A (UniProt Q13111),-0.074
10,COPS3 isoform 2 (UniProt Q9UNS2),-0.194
11,CAV2 (UniProt P51636),0.008
12,CMTM3 (UniProt Q96MX0),0.013
13,COX7B (UniProt P24311),0.01
14,CHST11 (UniProt Q9NPF2),0.008
15,CDK16 isoform 2 (UniProt Q00536),0.679 (active)
16,CDK4 (UniProt P11802),0.031
17,CRLS1 (UniProt Q9UJA2),0.056
18,CDC42SE1 (UniProt Q9NRR8),-0.155
19,CHST10 (UniProt O43529),0.104
20,CDCA2 (UniProt Q69YH5),0.042
21,CNN3 (UniProt Q15417),0.108
22,CLINT1 isoform 3 (UniProt Q14677),-0.026
23,CDKN1B (UniProt P46527),0.149
24,C1D (UniProt Q13901),-0.027
25,C22orf39 (UniProt Q6P5X5),-0.12
26,CLN5 (UniProt O75503),0.026
27,CHPT1 (UniProt Q8WUD6),-0.017
